Records with an inconclusive call do not appear. Active and inactive are the calls of the source. The call rests on the fitted dose curve; in most records, active means well fitted inhibition curve with a large enough effect; inconclusive means small, poorly fitted or top-dose-only effect; inactive means flat fitted curve, though single readings scatter.
What was measured:
Assay in all cases: qHTS profiling for inhibitors of Plasmodium falciparum proliferation (AID 504749); further: nearly all actives have a fitted effect of over 60% in size
Conditions in all cases: P. falciparum in erythrocytes, SYBR Green DNA, 72 h; series mostly up to 28.7 µM
CP238 = system: CP238
Procedure, shortened: (§1)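 Infected RBCs, 0.3% parasitemia/2.5% Hct final; cpd 72 h, 37 C, 5% CO2; lysis buffer with saponin/triton/SYBR Green I, o/n RT dark; FI 485/535; norm. to artemisinin (0.29 uM) and DMSO.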

CP247 = system: CP247
Procedure, shortened: as §1

CP250 = system: CP250
Procedure, shortened: as §1

CP252 = system: CP252
Procedure, shortened: as §1

CP256 = system: CP256
Procedure, shortened: as §1

CP266 = system: CP266
Procedure, shortened: as §1

CP268 = system: CP268
Procedure, shortened: as §1

CP305 = system: CP305
Procedure, shortened: as §1

CP315 = system: CP315
Procedure, shortened: as §1

CP325 = system: CP325
Procedure, shortened: as §1

CP329 = system: CP329
Procedure, shortened: as §1

CP286 = system: CP286
Procedure, shortened: as §1

CP291 = system: CP291
Procedure, shortened: as §1

CP297 = system: CP297
Procedure, shortened: as §1

CP265 = system: CP265
Procedure, shortened: as §1

CP262 = system: CP262
Procedure, shortened: as §1

CP269 = system: CP269
Procedure, shortened: as §1

CP335 = system: CP335
Procedure, shortened: as §1

CP260 = system: CP260
Procedure, shortened: as §1

Measured: Potency
Potency means the concentration at half of the fitted maximal effect.

CN1CCN(C2=Nc3ccccc3Sc3ccc(Cl)cc32)CC1
not listed: CP286 | CP291 | CP297 | CP265 | CP262 | CP269 | CP335 | CP260
inactive: all other assays above

CC(=O)O[C@]1(C(C)=O)CC[C@H]2[C@@H]3C=C(Cl)C4=CC(=O)CC[C@]4(C)[C@H]3CC[C@@]21C
active: CP266 10.7 µM | CP268 16.9 µM | CP286 10 µM | CP291 15.1 µM | CP297 9.53 µM | CP305 13.5 µM | CP325 15.1 µM

CC(=O)O[C@H]1C[C@@H]2CC[C@@H]3[C@H](CC[C@@]4(C)[C@H]3C[C@H]([N+]3(C)CCCCC3)[C@@H]4OC(C)=O)[C@@]2(C)C[C@@H]1N1CCCCC1
inactive: CP247 | CP268 | CP291 | CP315

O=C(O)CCc1nc2ccccc2[nH]1
inactive: CP238 | CP247 | CP256 | CP265

Oc1ccc(Cl)cc1Cc1cc(Cl)ccc1O
active: CP247 11.2 µM | CP252 12.6 µM
not listed: CP256 | CP325 | CP291 | CP265 | CP260
inactive: all other assays above

CN1CCC[C@@H]1CCO[C@](C)(c1ccccc1)c1ccc(Cl)cc1
inactive: CP238 | CP256 | CP260 | CP262 | CP265 | CP315 | CP325

NC1CCN(c2nc3c(cc2F)c(=O)c(C(=O)O)cn3-c2ccc(F)cc2F)C1 (centres undefined)
inactive: CP247 | CP250 | CP315

O=C(CN1CCN(Cc2ccc3c(c2)OCO3)CC1)N1c2ccccc2Sc2ccccc21
inactive: CP266
active: CP260 8.91 µM | CP265 7.94 µM | CP286 10 µM

CC(=O)OCC(=O)[C@H]1CC[C@H]2[C@@H]3CCC4=CC(=O)CC[C@]4(C)[C@H]3CC[C@]12C
inactive: all assays above

CN(C)C(=O)Nc1ccc(Cl)c(Cl)c1
inactive: CP250 | CP262 | CP265 | CP268 | CP286 | CP291 | CP325
active: CP247 4.47 µM

CC(C)(C)CC(C)(C)c1ccc(O)c(-n2nc3ccccc3n2)c1
active: CP247 11.2 µM
inactive: CP262 | CP266 | CP268 | CP269 | CP291 | CP297 | CP305 | CP315 | CP325 | CP329

OCCOCCN1CCN(C2=Nc3ccccc3Sc3ccccc32)CC1
not listed: CP266
inactive: all other assays above

Cc1ccc2c(Br)cc(Br)c(O)c2n1
inactive: CP262
active: CP247 11.2 µM | CP315 12 µM | CP329 15.1 µM
